Compounds with a hit are over-represented: about 1.1% of the library has one in this group of screens.
IL1B NFkB pot – enhances IL-1B driven NFkB nuclear translocation; HUVEC IL-1B NFkB p65 nuclear translocation imaging; activation, % at 2 µM; 94,000 compounds, 0.3% hits;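 active = activation above 40%, about the mean plus 3 SD, also judged a hit on visual image review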;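 also: percent activation is computed from the nuclear over cytoplasmic p65 intensity ratio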
IL1B NFkB inh – blocks IL-1B driven NFkB nuclear translocation in HUVEC cells. inhibition, % at 2 µM. AID 796. HUVEC IL-1B NFkB p65 nuclear translocation imaging. 94,000 compounds, 0.43% hits;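 active = inhibition above about 30% together with a positive call from visual inspection of the well image, limit read from the data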;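 also: nuclear over cytoplasmic p65 intensity ratio measured by imaging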
Candida biofilm – kills Candida albicans biofilms; C. albicans biofilm + clotrimazole, Alamar Blue; AID 834; inhibition, % at 6 µM; 85,000 compounds, 0.14% hits;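 active = inhibition above 20%; inactive = inhibition below 20%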;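 also: preformed 24 hr biofilms exposed to compound for 48 hr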
IL1B cytotox – toxic to HUVEC cells under IL-1B stimulation | HUVEC cell count loss, Hoechst imaging, IL-1B stimulated | cell count reduction, % at 2 µM | 94,000 compounds, 0.41% hits;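 active = cell count reduction more than 3 SD above the screen-wide mean, cut at about 70% in these data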
EphB4 antag – antagonists of human EphB4-ephrin-B2 interaction; P54760; EphB4 LBD / TNYL-RAW-Alexa532 peptide, fluorescence polarization; inhibition, % at 7 µM; 97,000 compounds, 0.15% hits;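 active = inhibition above the screen-wide mean inhibition plus 3 SD, cut at about 15% in these data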
Target sequence (P54760 whole entry, looked up, the tested form may be a part): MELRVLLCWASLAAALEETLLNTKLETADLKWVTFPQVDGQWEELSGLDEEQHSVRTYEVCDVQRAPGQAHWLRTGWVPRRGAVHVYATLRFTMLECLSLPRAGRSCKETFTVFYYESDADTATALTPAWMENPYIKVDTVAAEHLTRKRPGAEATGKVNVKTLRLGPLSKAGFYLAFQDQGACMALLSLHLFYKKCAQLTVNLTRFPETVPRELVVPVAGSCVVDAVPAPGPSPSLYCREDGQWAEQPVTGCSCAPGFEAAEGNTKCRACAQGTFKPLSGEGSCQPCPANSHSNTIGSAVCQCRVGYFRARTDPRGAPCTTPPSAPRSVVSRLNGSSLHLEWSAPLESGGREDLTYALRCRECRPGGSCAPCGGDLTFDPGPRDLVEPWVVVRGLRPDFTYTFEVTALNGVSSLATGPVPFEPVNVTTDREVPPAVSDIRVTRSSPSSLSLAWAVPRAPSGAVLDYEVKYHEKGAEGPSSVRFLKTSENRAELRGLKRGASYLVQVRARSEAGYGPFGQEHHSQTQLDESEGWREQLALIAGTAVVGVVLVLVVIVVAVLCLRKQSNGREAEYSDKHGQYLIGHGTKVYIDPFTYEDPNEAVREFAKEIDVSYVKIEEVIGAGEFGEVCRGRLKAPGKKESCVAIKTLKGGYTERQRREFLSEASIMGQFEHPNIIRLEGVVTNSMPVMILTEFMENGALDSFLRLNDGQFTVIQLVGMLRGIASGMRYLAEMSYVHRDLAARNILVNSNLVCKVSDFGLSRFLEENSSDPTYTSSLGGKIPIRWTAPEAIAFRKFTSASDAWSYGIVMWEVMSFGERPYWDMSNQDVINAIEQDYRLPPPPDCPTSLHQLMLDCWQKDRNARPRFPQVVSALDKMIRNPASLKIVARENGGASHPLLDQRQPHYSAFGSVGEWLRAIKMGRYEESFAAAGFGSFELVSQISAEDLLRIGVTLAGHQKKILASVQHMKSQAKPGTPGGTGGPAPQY
Numbers stand for hits; - = inactive; . = no result shown.

SMILES	IL1B NFkB pot	IL1B NFkB inh	Candida biofilm	IL1B cytotox	EphB4 antag
CC1CCCC(n2c(=S)[nH]c3ccccc3c2=O)C1C (stereo not given)	-	-	-	-	-
Cc1cc(NS(=O)(=O)c2ccc(NC(=O)COc3ccccc3Cl)cc2)no1	-	-	-	-	-
C=C(Cl)COc1cc(C)cc2oc(=O)cc(CC)c12	-	47	-	-	-
CCn1c(SCC(=O)N2c3ccccc3CC2C)nnc1-c1ccco1 (stereo not given)	-	45	-	-	-
O=C(Nc1nccs1)C1CCN(S(=O)(=O)c2cccnc2)CC1	-	-	21.1	-	.
CC(C)CC(=O)CN1C(=O)C2(OCCO2)c2ccccc21	-	-	-	77	-
CC(c1ccccc1)C1CC(=O)N(C2CCCCC2)C1=O (stereo not given)	-	-	-	-	17
N#Cc1ccc(OCC(=O)NCCc2ccccn2)cc1	-	-	-	-	-
O=C(Nc1nccs1)C1CCCN(S(=O)(=O)c2cccnc2)C1 (stereo not given)	-	-	-	-	-
O=C(NCc1ccccc1)Oc1cccc(Cl)c1	42	-	-	-	-
CCOC(=O)C1CCCN(Cc2cc(Br)ccc2OC)C1 (stereo not given)	.	.	-	.	.
Cc1cccc(Oc2coc3cc(OC(=O)c4cc5ccccc5oc4=O)ccc3c2=O)c1	-	-	.	-	-
CCC(=O)Nc1ccc(NC(=O)CSc2nnnn2-c2cccnc2)cc1C	-	-	.	-	-
CN(c1ccc(C(=O)NCCSC(C)(C)C)cc1)S(C)(=O)=O	-	-	-	87.2	-
Cn1c(/C=N/c2nc3ccccc3[nH]2)nc2ccccc21	-	-	-	-	-
COC(=O)c1cn(NC(=O)c2ccc(OC)c(OC)c2)c(=O)c2ccccc12	-	39	.	-	-
COc1ccccc1CC(=O)Nc1ccc(-c2noc(COc3cccc(C)c3C)n2)cc1	-	-	-	-	-
CCc1[nH]nc2c1C(c1cccnc1)C(C#N)=C(N)O2 (stereo not given)	43.3	-	-	-	-
CCn1c(SCc2ccc(C)cc2)nnc1-c1cnccn1	63	-	-	-	-
O=C(O)c1cccc(S(=O)(=O)NCC2CCCO2)c1 (stereo not given)	-	93	-	90	-
O=C(Nc1ccc2snnc2c1)N1CCN(c2ccccc2)CC1	-	-	-	-	-
C(=C1/CCCC2=C1Nc1ncnn1C2c1ccccc1)/c1ccccc1 (stereo not given)	-	37.7	-	-	-
CCCCS(=O)(=O)/C=C\C=C/S(=O)(=O)CCCC	-	94.9	-	-	-
COc1ccc(C(=O)N(Cc2ccccc2)Cc2cc3cc4c(cc3[nH]c2=O)OCCO4)cc1	-	72	-	-	-
FC(F)(F)c1ccccc1C1C2=C(Nc3ncnn31)c1ccccc1CCC2 (stereo not given)	-	-	.	-	-
SMILES	IL1B NFkB pot	IL1B NFkB inh	Candida biofilm	IL1B cytotox	EphB4 antag
CCC(C)(CC(=O)N(C)CCC#N)c1ccccc1 (stereo not given)	-	-	-	84	-
Cc1ccc(N(C(=O)C2CCCC2)C2C=CS(=O)(=O)C2)cc1C (stereo not given)	44	-	.	-	-
CCOc1ccc(CNC(=O)C2CCN(S(=O)(=O)CC)CC2)cc1OC	-	-	-	94	-
Cc1ccc(N(CC(O)CON=C2c3ccccc3-c3ccccc32)S(C)(=O)=O)cc1 (stereo not given)	-	-	-	-	-
CCN1CCCC1Cn1cnc2c([nH]c3ccc(Cl)cc32)c1=O (stereo not given)	-	-	-	-	-
O=C(NCCOC(=O)c1ccncc1)c1ccccc1	-	-	-	-	-
Cc1cc(N2CCN(c3ccccn3)CC2)n2cc(-c3ccccc3)nc2n1	-	-	.	-	16
CCN1CCCC1Cn1cnc2c([nH]c3cccc(Cl)c32)c1=O (stereo not given)	-	30.0	-	-	-
O=C(CSc1nc2ccccc2c(=O)[nH]1)Nc1ccc(S(=O)(=O)N2CCCC2)cc1	-	31	.	-	-
Cc1ccc(N2C(=O)C(O)(C(F)(F)F)C3=C2CC(C)(C)CC3=O)cc1C (stereo not given)	-	-	.	-	16
Cc1ccc2c(C(=O)CN3CCN(C4CCCCC4)CC3)c(C)[nH]c2c1	-	-	-	92	-
COc1ccccc1CC(=O)Nc1ccc(-c2noc(COc3ccc(Br)cc3)n2)cc1	50	-	-	-	-
CCn1c(SCC(=O)c2ccccc2)nnc1-c1cnccn1	-	-	.	-	-
COc1cccc2c1nc(C)c1cc(C)oc12	-	-	-	-	-
COc1ccc2nc(C)c3cc(C)oc3c2c1	-	-	-	87	-
COc1cc(OC)cc(C(=O)NC2=NCCS2)c1	-	-	-	-	-
Cc1cc(NS(=O)(=O)c2ccc(NC(=O)COc3ccc(Cl)cc3)cc2)no1	-	99	-	88	-
Cc1ccc(NC(=O)CN(c2ccccc2F)S(C)(=O)=O)cc1	-	-	-	-	-
COc1ccc(C(=O)OCC2CC(c3ccccc3)N(C)O2)cc1 (stereo not given)	-	46.9	.	-	-
O=C1CCCCN1CCc1c[nH]c2ccccc12	-	-	-	86.1	-
CC(C)(C)C(=O)/C(=C\c1ccc([N+](=O)[O-])cc1)n1cncn1	-	68.9	-	-	-
CCN1C(=O)/C(=c2/s/c(=C3\SC(C)=C(C)N3CC)c(=O)n2CC)N(c2ccccc2)C1=S	-	-	-	-	-
Cc1c(Cc2ccccc2)sc(N)c1C(N)=O	-	98	-	87	-
COc1ccccc1N1CCN(C(=O)CSc2ncccc2-c2nc3ccccc3[nH]2)CC1	-	-	-	-	-
COc1c(C)cc(Br)cc1C(=O)Nc1cccc(NC(=O)c2ccco2)c1	-	-	-	87.2	-
SMILES	IL1B NFkB pot	IL1B NFkB inh	Candida biofilm	IL1B cytotox	EphB4 antag
COc1ccc(/C(O)=C2/C(=O)C(=O)N(CCN(C)C)C2c2ccc(C)cc2)cc1Cl (stereo not given)	-	-	-	-	-
Cc1cc(C)n(-c2nc3ccccc3nc2N2CCCCCC2)n1	-	-	-	-	-
COc1ccc(Br)cc1C(=O)Nc1cccc(NC(=O)c2ccco2)c1	-	-	-	-	-
CNC(=O)CN(C)S(=O)(=O)c1ccc(F)cc1	44.3	-	-	-	-
COC(=O)C1C(=O)C2=C(CC1C)NC(=O)CC2c1cccc(C)c1 (stereo not given)	-	-	-	90.2	-
C=CCn1c(Br)nc2c1c(=O)n(C)c(=O)n2C	49.4	-	-	-	-
Nc1c(C(=O)Nc2ccc(Cl)cc2)oc2ccccc12	-	-	-	-	-
CCOC(=O)COc1ccc2cc(C(=O)OCC)c(=O)oc2c1	-	-	-	-	-
Cc1nccn1-c1cc(C(C)C)c(C#N)c2nc3ccccc3n12	.	.	-	.	.
CC(=O)N1CCN=C1SCc1ccc(Br)cc1	-	-	24	-	-
O=C(Nc1ccccc1)OCCNC(=O)c1ccccc1	40	-	.	-	-
C=CCNC(=O)/C(=C\c1ccc([N+](=O)[O-])cc1)NC(C)=O	-	-	.	-	-
O=C(Nc1ccc2snnc2c1)Nc1cccc2ccccc12	-	-	-	87.4	-
COc1cccc(C(=O)Oc2cc(N)n(S(=O)(=O)c3ccc(C)cc3)n2)c1OC	-	32	-	-	-

High-throughput results as filed in PubChem.
